# Experimental data: PubChem BioAssay AID720650 (Broad Institute, 2013)
# Active and inactive are the calls of the source. How the calls were made is not given here.
# Test: C difficile toxins, biochemical counterscreen, UDPG substrate absence, confirmatory dose response (AID 720650)
# Conditions: series mostly up to 19.5 µM
row,Compound,AC50
1,Cc1nc(SCC(=O)N2CCNC2=O)c(C#N)c(C)c1C,inactive
2,CN(C)c1ccc(C(=O)OCC#CCSc2nnc(-c3cccc4ccccc34)o2)cc1,inactive
3,O=C(OCC(=O)N1CCCCC1)c1ccccc1SCC(=O)N1CCCCC1,inactive
4,COc1cc(/C=N/NC(=O)c2cccc([N+](=O)[O-])c2)ccc1O,inactive
5,O=C(NC(=S)Nc1ccc(N2CCOCC2)cc1)c1ccccc1,inactive
6,OCC[C@H]1C[C@H](O)[C@@H](O)[C@@]2(Cc3ccccc3CO2)O1,inactive
7,O=c1c([N+](=O)[O-])cccn1Cc1ccc(F)cc1Cl,inactive
8,O=[N+]([O-])c1c(Nc2ccccc2O)ccc2nonc12,> 39 µM (inactive)
9,COc1ccc(C(=O)Nc2ccc3c(c2)C(=O)N(C)[C@@H]2CC[C@H](CC(=O)NCC4CC4)O[C@H]2CO3)cc1,inactive
10,CCOC(=O)[C@H]1[C@H]2COc3ccc(OC)cc3[C@@H]2N2C(=O)CN(Cc3ccc(Cl)cc3)C(=O)[C@@]12C,inactive
11,CN(C)c1ccc(Cl)c(NC(N)=S)c1,19.2 µM (active)
12,COc1cc(Cn2c(-c3ccc(O)c(OC)c3)nc3ccccc32)ccc1O,inactive
13,ON=C1c2ccccc2-c2ccc(O)cc21,7.21 µM (active)
14,CCCCc1[nH]c(=O)c(C#N)c2c1CCCC2,inactive
15,COc1cc(/C=C2\SC(=S)N(NC(=O)c3cccc(O)c3)C2=O)ccc1O,inactive
16,CC(Sc1nccn1C)C(=O)c1c(N)n(C)c(=O)n(C)c1=O (configuration not stated),inactive
17,O=C(CSc1ccccc1)Nc1cc(S(=O)(=O)N2CCOCC2)ccc1N1CCOCC1,inactive
